Screening data as filed in PubChem BioAssay.
Compounds with a hit are over-represented: about 4.2% of the library has one in this group of screens.
hgDAF12 agonist: hgDAF-12 agonism, primary luciferase screen | HEK293 GAL4-hgDAF12 UAS-luciferase reporter, agonist luminescence; normalized to butyrate control | activation, % at 6.8 µM | actives 1.8% (n = 370,000) | AID 687014;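 active = activation above a cutoff set at the mean of all screened compounds plus 3 SD, cut at about 10% in these data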;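 note: 0% = DMSO wells and 100% = sodium butyrate wells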
SMARCA2 activ: increases SMARCA2 function in MMTV reporter cells | MG213 cells, MMTV-luciferase reporter, dexamethasone, overnight | activation, % at 9.1 µM | actives 1% (n = 370,000) | AID 652017; in the data active = activation above about 7.8%;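 note: 0% = vehicle wells and 100% = reference activator wells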
ssDAF-12 act: S. stercoralis DAF-12 activation, primary screen | HEK293 ssDAF-12/GRIP1 lit1-tk-luc reporter, luminescence; % of 3 µM dafachronic acid response | activation, % at 6.8 µM | actives 1% (n = 370,000);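 active = activation above the mean over all tested compounds plus 3 SD, cut at about 0.9% in these data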;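 note: 0% = DMSO-only wells and 100% = 3 µM delta7-dafachronic acid wells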
hcDAF12 agonist: activates DAF-12 receptor from parasite H. contortus | HEK293 hcDAF-12 lit1-tk-luc reporter, luminescence; 0% DMSO, 100% Δ7-dafachronic acid | activation, % at 6.8 µM | actives 1.4% (n = 370,000) | AID 652067;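 active = activation above the mean of all tested compounds plus 3 SD, cut at about 5.5% in these data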;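 note: 100% = response to 3 µM Δ7-dafachronic acid high control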
DAX1 StAR inh: inhibitors of DAX1 repression of SF-1 activated StAR promoter | inhibition, % at 6.8 µM | HEK293T StAR-luciferase reporter, SF-1/DAX-1 repression relief | actives 1.1% (n = 370,000);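 active = inhibition above the mean over all tested compounds plus 3 SD, cut at about 3.6% in these data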;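 note: 0% = DAX-1 cells with DMSO and 100% = cells lacking DAX-1 with DMSO; higher inhibition means more luminescence from relief of DAX-1 repression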
Active calls of the source: *; nt = no result given; ! = not active in a repeat.

SMILES | hgDAF12 agonist | SMARCA2 activ | ssDAF-12 act | hcDAF12 agonist | DAX1 StAR inh
C[C@]1(CC/C(=C/CO)CO)[C@H](C=O)CC[C@@]23COC(=O)C2=CCC[C@@H]31 | -2 | 2 | 1 | 3 | 0
Cn1c(=O)[nH]c2ncn(C)c2c1=O | 11* | -5 | -1 | 0 | 1
CC1CCN(C(=O)c2cc(-c3ccco3)on2)CC1 | 8 | 4 | 0 | 4 | 1
COc1ccc2c(c1)CCc1c(C(=O)NCC(C)C)noc1-2 | 13* | -1 | 0 | 4 | 3
Cc1ccc(OCC(=O)N2CCc3ccccc32)c([N+](=O)[O-])n1 | 11* | -1 | -2 | 0 | 2
NC(=O)c1ncn2c(=O)n(CCCl)nnc12 | -1 | -1 | -2 | -3 | -1
Cc1ccc(CSc2nnc(-c3cccs3)o2)cc1C | 5 | -2 | -1 | 1 | 1
COc1ccc(N=c2cc(-c3ccc(OC)cc3)oc3ccccc23)cc1 | 8 | 0 | 1.0* | 0 | 0
Cc1cc2nc(-c3ccc(Cl)cc3)c(Cc3cccc(Cl)c3)n2c(C)c1Br | 3 | 2 | 1.1* | 3 | 2
O=C1OCc2cc(NC(=O)C3CCCO3)ccc21 (stereo not drawn) | 4 | 4 | -1 | 5.8* | 0
Cc1c(C)c2ccc(OC(C)C(=O)N[C@@H](Cc3c[nH]c4ccccc34)C(=O)O)c(C)c2oc1=O (stereo partly drawn) | 2 | -2 | -1 | 5.9* | 1
CCn1c(SCC(=O)N/N=C/c2cccc(Oc3ccccc3)c2)nnc1-c1ccccc1 | -2 | -3 | -1 | -2 | -1
C=CCNc1nc(-c2ccc([N+](=O)[O-])cc2)cs1 | 12* | 3 | -1 | 1 | 0
N#Cc1cc2cc(Cl)ccc2[nH]c1=O | 1 | -4 | -1 | -1 | 4.1*
COc1cc(/C=C2\SC(=S)N(CC(=O)NC(C)(C)C)C2=O)cc(OC)c1OC | -1 | -4 | -1 | 0 | 0
C[C@H](c1ccccc1)N1C[C@@H](COCc2ccccc2)Oc2cc(N3CC[C@@H](O)C3)ccc2S1(=O)=O | 4 | -6 | -1 | -1 | 3.9*
Cn1c(CNC(=O)c2ccc(F)cc2)cc2ccccc21 | 1 | 2 | 1.0* | 1 | -1
COc1ccc(-c2cn3c(C)c(C(=O)NC(C)C)sc3n2)cc1 | 1 | 2 | -2 | -1 | 0
Cc1c(C)c2ccc(OCC(=O)Nc3cccnc3)c(C)c2oc1=O | 3 | 0 | -1 | 3 | 3.7*
O=C(NCCc1ccccc1)c1nc(-c2cccs2)no1 | 11* | 4 | 0 | 2 | 0
COc1cccc(NC(=O)N(C)C[C@H]2OCc3cn(nn3)CCCC(=O)N([C@H](C)CO)C[C@@H]2C)c1 | 4 | -1 | 0 | 1 | 0
CN(CCCC1CCCC1)C(=O)CCc1nnc(-c2ccccc2)o1 | 12* | 4 | 0 | 3 | 1
Cn1c(/C(C#N)=C(\O)c2cccc(F)c2)nc2ccccc21 | 3 | -1 | 1.4* | 4 | 0
COc1ccc(-c2cc(=O)oc3c(C)c(OCC(=O)Nc4cccnc4)ccc23)cc1 | 2 | -1 | -1 | 1 | -1
O=Nc1ccc(NO)c2ccccc12 | -1 | -6 | 1.2* | 3 | -3
SMILES | hgDAF12 agonist | SMARCA2 activ | ssDAF-12 act | hcDAF12 agonist | DAX1 StAR inh
O=C(NCCc1ccccc1Cl)[C@@H]1CCCN1C(=O)[C@@H](NS(=O)(=O)c1ccc(F)cc1F)C1CCCCC1 | -1 | 2 | -1 | -2 | -1
CC(=O)N1CCN(C2=Nc3ccccc3Sc3ccccc32)CC1 | -1 | 7 | -1 | -3 | 0
CCc1nnc(NC(=O)Nc2ccc(OC)cc2)s1 | 4 | 2 | -1 | 0 | 1
C[C@@H]1COc2cc(Br)ccc2S(=O)(=O)N1Cc1cn(Cc2ccccc2)nn1 | 0 | -1 | -1 | -1 | -1
COc1ccccc1NS(=O)(=O)c1cccc(C(=O)NCC(c2ccccc2OC)N2CCCC2)c1 (stereo not drawn) | 0 | -2 | -1 | 0 | 4.3*
CCN1CCN(c2c(S(=O)(=O)c3ccc(Cl)cc3)cnc3ccccc23)CC1 | -3 | 1 | -1 | 1 | -1
CC1=C(C(=O)OCC2CCCO2)C(c2coc3ccc(C)cc3c2=O)C2=C(CCCC2=O)N1 (stereo not drawn) | -1 | 1 | 1.7* | 4 | 0
Nc1ccc2ccccc2c1N=Nc1ccccc1 | 4 | 7 | 1.3* | 4 | 1
Cc1ccc(NC(=O)COC(=O)CC2CC3CCC2C3)cc1S(=O)(=O)N1CCOCC1 (stereo not drawn) | -2 | -5 | -2 | 0 | 3.6*
COC(=O)c1ccc2nc(NC(=O)CSCC(=O)OCC(=O)c3ccccc3)sc2c1 | 13* | 0 | 0 | 4 | 2
CCc1cc(C(=O)NNC(=S)Nc2cc(C)ccc2C)cs1 | -2 | -1 | -1 | -1 | 0
COc1ccc(C(=O)NCCS(=O)(=O)N2CCCC2)cc1 | 6 | -3 | 1 | 6.1* | 3
CC(C)(C)N(Cc1cn(Cc2ccccc2)nn1)S(=O)(=O)c1ccccc1Br | 3 | 3 | -1 | -1 | 0
O=C(C1CCCN1S(=O)(=O)c1ccc(Cl)s1)N1CCN(c2ccccc2)CC1 (stereo not drawn) | 2 | -3 | -1 | -4 | 0
CC(NC(=O)c1c(O)c2ccccc2n(C)c1=O)c1ccccc1 (stereo not drawn) | 5 | 0 | 0 | 6.0* | 0
Cc1ccccc1/C(N)=N/OC(=O)c1ccc(F)cc1 | 5 | 2 | -1 | 3 | 1
CC(C)CC(=O)Nc1nnc(-c2ccco2)s1 | 6 | 3 | 0 | 2 | 2
Cc1nn(-c2ccccc2)c2sc(C(=O)N3CCC4(CC3)OCCO4)cc12 | 2 | -5 | -1 | -3 | 0
O=C(Cc1ccccc1[N+](=O)[O-])NCc1ccc(Cl)cc1Cl | 12* | 2 | 1 | 4 | 3
O=C(COc1ccc(Br)cc1Br)NC(=S)Nc1cccc(CO)c1 | 10 | 4 | -1 | 2 | 1
COC(=O)C(C(=O)OC)c1ccccc1NS(=O)(=O)c1c(C)cc(C)cc1C | 0 | -4 | -1 | 0 | 0
Cc1cc(C(=O)Nc2ccc(Br)cc2)cs1 | 9 | 1 | 0 | 5.6* | 3.9*
CC(C)(C)OC(=O)N1CCN(C(=O)c2ncn3c2c(=O)[nH]c2ccccc23)CC1 | 1 | 1 | 0 | 1 | 0
COc1cc(/C=C2\CCCc3c2nc2ccccc2c3C(=O)O)cc(OC)c1O | -4 | 2 | -1 | 0 | 0
O=C(CN1CCOCC1)N/N=C/c1cc2ccccc2nc1Cl | 0 | 2 | 0 | 0 | 0
COC(=O)[C@]12C[C@H](CC(=O)NCCC(C)C)C(=O)N(Cc3ccco3)C1=C[C@H](COCc1ccccc1)O[C@@H]2C | 7 | -4 | -1 | 1 | -1
COc1ccc2c(c1)CCc1c(C(=O)N3CCCCCC3)noc1-2 | 8 | 3 | -1 | 3 | 3.8*
Nc1ccc(C(=O)O)c(O)c1 | 11*! | -6 | -1 | -1 | 0
